Compounds without any hit were thinned out: in the full panel of roughly 83,000, 20% have a hit.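 Percent growth is the endpoint: 0 to 100 indicates growth inhibition (40 means 60% inhibition), 0 means no net growth, and negative values indicate cell death.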 A number with no mark means an inactive call. The source made the active and inactive calls. How the source made its calls: active means growth percent below 10; inactive means the rest.
test system: MDA-MB-468 breast; experiment: NCI-60 one-dose screen, 48 h (100 = growth as untreated, 0 = no growth, -100 = all killed); conditions: 10 µM unless noted

Structure (SMILES)	growth
CCOC(=O)[C@H](CSSc1ncnc2cc[nH]c12)NC(=O)[C@@H](C)c1ccc2cc(OC)ccc2c1	5.8% (active)
O=C1/C=C/[C@@H](O)[C@@H]2C[C@@H](O)C[C@H]2/C=C/CCC[C@H](CCc2ccc(C(F)(F)F)cc2)O1	-20.3% (active)
O=S(=O)(Nc1ccc(C2CC2)cc1)c1ccc(-c2cnc(C3CC3)o2)cc1	18.4%
CO[C@H](C(=O)[C@@H](O)[C@@H](C)O)[C@@H]1Cc2cc3cc(O[C@H]4C[C@@H](O[C@H]5C[C@@H](O)[C@H](O)C(C)O5)[C@H](O)C(C)(O)O4)cc(O)c3c(O)c2C(=O)[C@H]1O[C@H]1C[C@@H](O[C@H]2C[C@@H](O[C@H]3C[C@@H](OC)[C@H](O)C(C)O3)[C@@H](O)C(C)O2)[C@H](O)C(C)O1 (some centres not stated)	14%
CC(=O)c1cc2c(N)c(C(=O)Nc3cccc4ccccc34)sc2nc1C	4% (active)
Cc1c(Cl)cccc1S(=O)(=O)Nc1ccc2c(c1)C(=O)N(C1CCC(=O)NC1=O)C2=O (configuration not stated)	27.2%
CC/C(=N\Nc1nc2ccccc2n1C)c1ccccn1	-14.5% (active)
Cc1cc(C)on1	98.5%
COc1ccc(-c2csc(N/N=C/c3c(-c4ccc(S(C)(=O)=O)cc4)nc4ccccn34)n2)cc1	106%
COc1cc(-c2nn(-c3cccc(NC(=O)CCN4CCN(C)CC4)c3)cc2-c2ccncc2)ccc1Cl	18.2%
Nc1nc(SCC#CCCl)c2[nH]cnc2n1	-6.97% (active)
O=c1cc(Cc2ccc([N+](=O)[O-])cc2)[nH]c(=O)[nH]1	105%

From PubChem BioAssay (NCI)
